VCAM1 TNFa pot – TNF alpha stimulated VCAM1 expression potentiation; HUVEC TNFa-stimulated VCAM-1 immunofluorescence, high-content imaging; scaled per plate to unstimulated/TNFa-only wells; activation, % at 2 µM; 93,000 tested, 0.19% active;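 active means activation above the screen mean plus 3 SD, with well images confirming the hit on visual review, cut at about 28% in these data, passing the limit was not always enough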;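 further: signal is the number of cytoplasmic VCAM-1 stained grains per positive cell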
VCAM1 pot confirm – enhancers of VCAM1 induction in HUVEC – imaging, triplicate retest, confirmation; shares compounds with VCAM1 TNFa pot; HUVEC TNFa-stimulated VCAM-1 immunofluorescence imaging; activation, % at 2 µM; 230 tested, under 10 active; AID 1034;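 active means activation above 30% in triplicate retests at 2 µM, then confirmed by visual review of the well images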;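 further: scaled per plate between unstimulated and TNFa-stimulated DMSO control wells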
* hit, by the source's call. This excerpt belongs to a sample that is enriched for hits.

SMILES	VCAM1 TNFa pot	others
Cn1c(=O)cc(OCC(=O)N2CCN(Cc3ccc4c(c3)OCO4)CC2)c2ccccc21	-16
CCNc1ccc(P(=S)(N(C)C)N(C)C)cc1	-21
CCC(=O)OC1(c2cccc(C)c2)CC(C)N(C)CC1C (stereo not drawn)	-4
O=C(N/N=C1/CN2CCC1CC2)c1cccc(O)c1	3
Cc1ccccc1-n1c(C)nc2sccc2c1=O	-8
CC1N(O)C2CCCCCC2N1O (stereo not drawn)	0
O=P(/C(=N/O)N1CCOCC1)(N1CCOCC1)N1CCOCC1	-1
CCOc1cccc(OCC)c2c(C)[n+](CC3CCCO3)c(C)c1-2 (stereo not drawn)	32*	VCAM1 pot confirm=4
O=C(c1ccncc1)C12CN3CN(CN(C3)C1)C2	2
CCCC12CN3CN(C1)CC(CCC)(C3)C2O (stereo not drawn)	33*	VCAM1 pot confirm=-20

Screening data: PubChem BioAssay, Columbia University Molecular Screening Center
